# Measured values from PubChem BioAssay (Tox21).
# Records with an inconclusive call do not appear. Activity calls are given as the source filed them. The call rests on the fitted dose curve; in most records, active means well fitted cell-killing curve with a large enough effect in the repeat runs; inconclusive means weak or mixed curves, or effect the other way; inactive means no such curve, though single readings can be large or run the other way.
# Assay: qHTS assay to identify small molecule antagonists of the peroxisome proliferator-activated receptor gamma (PPARg) signaling pathway - cell viability counter screen (AID 743194); further: nearly all actives have a fitted effect of over 55% in size
# Settings: PPARg-bla HEK293H viability, CellTiter-Glo luminescence, 17 h; Potency: co-treated with 50 nM rosiglitazone; series mostly up to 62.6 µM; activity change, negative = cytotoxicity: at the top concentration
# Excerpt: U.S. Tox21 Program National Center for Advancing Translational Sciences [NCATS] NIH Chemical Genomics Center [NCGC] U.S. Environmental Protection Agency [EPA] National Institutes of Environmental Health Sciences [NIEHS] National Toxicology Program [NTP] U.S. Food and Drug Administration [FDA] Tox21 Assay Overview: The peroxisome proliferator-activated receptors (PPARs) are lipid-activated transcription factors of the nuclear receptor superfamily with three distinct subtypes namely PPAR alpha, PPAR delta (also called PPAR beta) and PPAR gamma (PPARg). All these subtypes heterodimerize with Retinoid X receptor (RXR) and these heterodimers regulate transcription of various genes. PPAR-gamma receptor (glitazone receptor) is involved in the regulation of glucose and lipid metabolism. To identify the compounds that activate PPAR-gamma signaling, GeneBLAzer PPAR gamma UAS-bla HEK293H cell line (Invitrogen, Carlsbad, CA, USA) containing a beta-lactamase reporter gene under the control of an Upstream Activator Sequence (UAS) was used to screen the Tox21 compound library. The cytotoxicity of the Tox21 compound library against the PPARg-bla cell line was tested in parallel by measuring the cell viability using CellTiter-Glo assay in the same wells.
# Tox21 Assay Protocol Summary: PPARg-bla cells were dispensed at 3000 cells/5uL/well in 1536-well black wall/clear bottom plates using a Multidrop Combi (Thermo Fisher Scientific, Waltham, MA) dispenser. After the assay plates were incubated at 37 C and 5% CO2 for 5 h, 23 nL of compounds dissolved in DMSO, positive controls or DMSO only was transferred to the assay plate by a Pintool station (Kalypsys, San Diego, CA), followed by addition of 1ul Rosiglitazone (50 nM, final concentration in the wells). The assay plates were incubated at 37 C for 17 h, and then 1 uL of LiveBLAzerTM B/G FRET substrate was added using a Bioraptr Flying Reagent Dispenser (FRD) workstation (Beckman Coulter, Indianapolis, IN, USA). The assay plates were incubated at room temperature for 1 h and fluorescence intensity was measured by an Envision plate reader (PerkinElmer, Shelton, CT). For cell viability readout that measures cytotoxicity, 4 ul/well of CellTiter-Glo reagent was added into the assay plates using a Flying Reagent Dispenser. After 30 min incubation at room temperature, the luminescence intensity in the plates was measured using a ViewLux plate reader (PerkinElmer).
# On the % scale 0 is the no-effect control and ±100 the full control effect; potency means the concentration at half of the fitted maximal effect.
Compound,"activity change, negative = cytotoxicity",Potency
C=CCN1CC[C@]23c4c5ccc(O)c4O[C@H]2C(=O)CC[C@@]3(O)[C@H]1C5,-8.89% [at 62.6 µM] (inactive),–
COc1ccc(-c2ccccc2)cc1NNC(=O)OC(C)C,"1.03% [at 81.1 µM, co-treated with 50 nM rosiglitazone] (inactive)",–
C=CC(=O)OCCCCO,-3.46% [at 62.6 µM] (inactive),–
COC(=O)C(Cl)C(=O)OC,-6.33% (inactive),–
CCCCOC(=O)c1ccccc1C(=O)OCc1ccccc1,-29.3% (inactive),–
CN1C[C@H](CNC(=O)OCc2ccccc2)C[C@@H]2c3cccc4c3c(cn4C)C[C@H]21,–,26.6 µM (active)
CCOc1nc(F)cc2nc(S(=O)(=O)Nc3c(Cl)cccc3Cl)nn12,-35.2% (inactive),–
CC(C)(CCl)C(=O)Cl,-9.5% (inactive),–
[CH3][Sn]([CH3])([Cl])[Cl],–,inactive
O=C(O)C(F)(F)C(F)(F)C(F)(F)C(F)(F)C(F)(F)C(F)(F)C(F)(F)C(F)(F)C(F)(F)F,9.27% (inactive),–
c1ccc(CN2CCNCC2)cc1,11.4% [at 232 µM] (inactive),–
CN(N=O)c1ccc([N+](=O)[O-])cc1,0.522% (inactive),–
Sc1ccccc1Cl,0.968% (inactive),–
C[C@@H]1CC[C@H]2[C@@H](C)C(=O)O[C@@H]3O[C@@]4(C)CC[C@@H]1[C@]32OO4,2.7% (inactive),–
C=CCC1([C@H](C)CCC)C(=O)NC(=O)NC1=O,-12.1% [at 81.1 µM] (inactive),–
CCC(Br)(CC)C(=O)NC(N)=O,15% (inactive),–
O=[N+]([O-])C(Br)(CO)CO,-11.3% (inactive),–
CC(C)(C)c1cc([N+](=O)[O-])cc([N+](=O)[O-])c1O,–,0.435 µM (active)
ClCc1cccc(Cl)c1,0.844% (inactive),–
CC1C(=O)C[C@]2(C(C)C)C[C@H]12 (stereo not given in full),12.9% (inactive),–

Compound,"activity change, negative = cytotoxicity",Potency
Brc1ccccc1,0.493% (inactive),–
Cn1cc[n+](C)c1 (tested in a mixture with another compound),"6.67% [at 81.1 µM, co-treated with 50 nM rosiglitazone] (inactive)",–
O=C1CN=C(c2ccccc2)c2cc(Cl)ccc2N1CC1CC1,21.5% [at 62.6 µM] (inactive),–
NNC(=O)c1cccnc1,"19.3% [at 81.1 µM, co-treated with 50 nM rosiglitazone] (inactive)",–
C/C(=C\c1ccccc1)[N+](=O)[O-],–,21.9 µM (active)
C=C(C#N)CCC#N,18.1% (inactive),–
C=COC(C)=O,"15.3% [at 81.1 µM, co-treated with 50 nM rosiglitazone] (inactive)",–
C#CCOC(C(=O)OCCN(C)C)(c1ccccc1)c1ccccc1,6.22% (inactive),–
CS/C(C)=N/OC(=O)N(C)SN(C)C(=O)O/N=C(\C)SC,3.94% (inactive),–
c1ccc(C2CC2)c(OCC2=NCCN2)c1,-5.34% (inactive),–
IC(I)=C(I)I,–,9.77 µM (active)
Brc1ccc(Oc2ccccc2)cc1,"-0.317% [at 81.1 µM, co-treated with 50 nM rosiglitazone] (inactive)",–
COC(N)=O,2.07% (inactive),–
COC(=O)C(C)N(C(=O)Cc1ccccc1)c1c(C)cccc1C (stereo not given),-5.37% (inactive),–
CCCN(CCC)c1c([N+](=O)[O-])cc(S(C)(=O)=O)cc1[N+](=O)[O-],1.92% (inactive),–
CCBr,"-2.89% [at 81.1 µM, co-treated with 50 nM rosiglitazone] (inactive)",–
O=Cc1ccc2c(c1)OCO2,11% [at 62.6 µM] (inactive),–
C=CC(=O)OC,"17.1% [at 81.1 µM, co-treated with 50 nM rosiglitazone] (inactive)",–
O=C1NCN(c2ccccc2)C12CCN(CCCOc1ccc(F)cc1)CC2,-14% (inactive),–
CCCCCCCCCCOC(=O)c1ccccc1C(=O)OCCCCCCCCCC,25.3% (inactive),–
